In PubChem BioAssay (Tox21):
“And” between values parts separate entries of the source, which are not always exact repeats. Equal values may be shown once. Inconclusive results are not listed. Where a call stands in place of a potency, no number is given. Where a structure was tested more than once in an assay, its records may differ in their call. The source made the active and inactive calls. The call rests on the fitted dose curve; in most records, active means well fitted activation curve with a large enough effect in the repeat runs; inconclusive means weak or mixed curves; inactive means flat fitted curve, though single readings scatter.

test: A CellTox Green Cytotoxicity Assay to monitor cytotoxicity in HEK293 cells - 40 hour (AID 1224871); conditions: CellTox Green fluorescence; series mostly up to 35.3 µM; further: nearly all actives have a fitted effect of over 45% in size
Text: National Center for Advancing Translational Sciences [NCATS]
NIH Chemical Genomics Center [NCGC]
U.S. Environmental Protection Agency [EPA]
National Institutes of Environmental Health Sciences [NIEHS]
National Toxicology Program [NTP]
Cell-based models are critical for drug discovery. Determining the natural cytotoxic effects resulting from test compounds is an essential research activity. A CellTox Green Cytotoxicity Assay to monitor cytotoxicity in real time of continues cell culture during 40 hours of the compound treatment was used to screen Tox21 10K library compounds in Hek293 cells. CellTox Green Cytotoxicity Assay is a nonlytic, homogeneous, biofluorescent method to measure cytotoxicity in cell culture after experimental manipulation. The assay system uses a proprietary asymmetric cyanine dye that is excluded from viable cells but preferentially stains the dead cell's DNA. […] Viable cells produce no appreciable increases in fluorescence. Therefore, the fluorescence signal produced by the binding interaction with dead cell DNA is proportional to cytotoxicity.
The mixture of Hek293 cell suspension and reagents were dispensed at 600cells/6 ul/well in 1536-well tissue culture treated black solid bottom plates using a Multidrop dispenser. After the assay plates were incubated at a 37 C/5% CO2 incubator for 5 hours, 23 nL of compounds dissolved in DMSO, positive and negative controls was transferred to the assay plate by a pintool work station. The plates were incubated at 37 C for 40 hours. The fluorescence intensity were measured at 0h, 8h, 16h, 24h, 32h and 40h time points using ViewLux plate reader during compound treatment.
Potency means the concentration at half of the fitted maximal effect.

| SMILES | cytotoxicity increase | Potency |
| --- | --- | --- |
| NCCCNCCSP(=O)(O)O | -10.4% [at 6.97 µM] (inactive) | – |
| O=C(CCCN1CCN(c2ccccn2)CC1)c1ccc(F)cc1 | – | inactive |
| O=c1n(CCO)c(=O)n(CCO)c(=O)n1CCO | – | inactive and 38.9 µM (active) |
| Cc1cnc(NS(=O)(=O)c2ccc(N)cc2)nc1 | – | inactive |
| CC(C)CCCC(C)N (stereo not given) | – | inactive |
| O=C(O)CCCl | – | inactive |
| COCCCOCCCOC | – | inactive |
| COc1c(N2C[C@@H]3CCCN[C@@H]3C2)c(F)cc2c(=O)c(C(=O)O)cn(C3CC3)c12 | – | inactive |
| CCO[Si](CCC1CCC2OC2C1)(OCC)OCC (stereo not given) | – | inactive |
| O=C(O)c1ccccc1OP(=O)(O)O | – | inactive |
| CCCCC/C=C\CCC=O | – | inactive |
| CCn1nc(C(=O)O)c(=O)c2cc3c(cc21)OCO3 | – | inactive |
| N[C@@H](C(=O)N[C@@H]1C(=O)N2C(C(=O)O)=C(Cl)CS[C@H]12)c1ccccc1 | 2.56% [at 6.97 µM] (inactive) | – |
| CC(C)(c1ccc(O)cc1)c1ccc(O)cc1 | – | inactive and 17.7 µM (active) |
| COC(=O)CCSCCC(=O)OC | – | inactive |
| CC1=CC(C)C(C=O)CC1 (stereo not given) | – | inactive |
| Nc1c2c(nc3ccccc13)CCCC2O (stereo not given) | – | inactive |
| C1OCOCO1 | – | inactive |
| CC[N+](C)(C)c1cccc(O)c1 | – | inactive |
| CCCCCCCCCCCC | – | inactive |

| SMILES | cytotoxicity increase | Potency |
| --- | --- | --- |
| COCCc1ccc(OCC(O)CNC(C)C)cc1 (stereo not given) | – | inactive |
| Cc1nc2c([nH]1)c(=O)n(C)c(=O)n2Cc1ccco1 | – | inactive |
| Nc1cc(=O)[nH]c(N)n1 | – | inactive |
| CC/C=C\CC/C=C/CO | – | inactive |
| N=C(N)c1ccc2cc(OC(=O)c3ccc(N=C(N)N)cc3)ccc2c1 | – | inactive |
| CC(=O)c1ccccc1O | – | inactive |
| CC(NC(CCc1ccccc1)C(=O)O)C(=O)N1C(=O)N(C)CC1C(=O)O (stereo not given) | – | inactive |
| O=C(c1ccccc1)C1CCCCC1 | – | 24.5 µM (active) |
| c1ccc(CC2=NCCN2)cc1 | – | inactive |
| Cc1ccc(=O)n(-c2ccccc2)c1 | – | inactive |
| COc1ccc2c(c1)CCCC2=O | – | inactive |
| CC(C(=O)O)c1ccc(CC2CCCC2=O)cc1 (stereo not given) | – | inactive |
| O=Cc1cccc([N+](=O)[O-])c1 | – | inactive |
| CC(C)(CC(=O)O)C(=O)O | – | inactive |
| C/C=C(\C)C#N | – | inactive |
| O=C(O)CNC(=O)c1ccc([N+](=O)[O-])cc1 | – | inactive |
| CCCCCCCCCCCCN(CCCCCCCCCCCC)CCCCCCCCCCCC | – | inactive |
| O=C(O)COc1nn(Cc2ccccc2)c2ccccc12 | – | inactive |
| CCCCC(CC)COC(=O)c1ccccc1O (stereo not given) | – | inactive |
| N=C(N)c1ccccc1 | – | inactive |
